Bioassay records (PubChem BioAssay)
Mac1 fbg enh = CD11b/CD18-fibrinogen binding enhancement; P05107+P11215; K562 CD11b/CD18 adhesion to fibrinogen, ATPlite luminescence; activation, % at 10 µM; 93,000 tested, 0.07% active; AID 1499;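 active means 10 µM primary screen giving 50% or more activity, confirmed by 40% or more on retest at that dose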
CD11b adhes inh = blocks human CD11b/CD18 adhesion to fibrinogen; P05107+P11215; K562 CD11b/CD18 adhesion to fibrinogen, ATPlite luminescence; Mn2+ added to activate the integrin; inhibition, % at 10 µM; 93,000 tested, 0.54% active; AID 1497;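 active means primary inhibition of 50% or more at 10 µM, then 40% or more on retest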
DAT uptake mod = modulates human dopamine transporter uptake under cocaine | Q01959 | LLC-PK1 hDAT cells, [14C]-dopamine uptake with cocaine IC80; actives deviate in either direction | B-score at 10 µM | 110,000 tested, 1.3% active | AID 449768;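 active means Z score or B-score, a plate-position-corrected score, falls beyond the plate's 99.7% confidence bounds, in either direction; inactive means both scores lie inside the 99.7% bounds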;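 further: scored against the spread of the other compound wells on the same plate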
Pyk2 oligo antag = antagonists of human Pyk2 oligomerization; Q14289; Q293 cells, Pyk2 FERM NanoBiT luminescence; active compounds read low; z-score (the deposit names both 25 µM and 10 µM); 99,000 tested, 0.83% active; AID 1347419;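 active means Z-score of -3 or lower, scaled per plate to the spread of control and sample wells; inactive means z-score above -3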;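 further: negative z-score means lost luminescence so less FERM oligomerization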
Target sequence (Q14289 whole entry, looked up): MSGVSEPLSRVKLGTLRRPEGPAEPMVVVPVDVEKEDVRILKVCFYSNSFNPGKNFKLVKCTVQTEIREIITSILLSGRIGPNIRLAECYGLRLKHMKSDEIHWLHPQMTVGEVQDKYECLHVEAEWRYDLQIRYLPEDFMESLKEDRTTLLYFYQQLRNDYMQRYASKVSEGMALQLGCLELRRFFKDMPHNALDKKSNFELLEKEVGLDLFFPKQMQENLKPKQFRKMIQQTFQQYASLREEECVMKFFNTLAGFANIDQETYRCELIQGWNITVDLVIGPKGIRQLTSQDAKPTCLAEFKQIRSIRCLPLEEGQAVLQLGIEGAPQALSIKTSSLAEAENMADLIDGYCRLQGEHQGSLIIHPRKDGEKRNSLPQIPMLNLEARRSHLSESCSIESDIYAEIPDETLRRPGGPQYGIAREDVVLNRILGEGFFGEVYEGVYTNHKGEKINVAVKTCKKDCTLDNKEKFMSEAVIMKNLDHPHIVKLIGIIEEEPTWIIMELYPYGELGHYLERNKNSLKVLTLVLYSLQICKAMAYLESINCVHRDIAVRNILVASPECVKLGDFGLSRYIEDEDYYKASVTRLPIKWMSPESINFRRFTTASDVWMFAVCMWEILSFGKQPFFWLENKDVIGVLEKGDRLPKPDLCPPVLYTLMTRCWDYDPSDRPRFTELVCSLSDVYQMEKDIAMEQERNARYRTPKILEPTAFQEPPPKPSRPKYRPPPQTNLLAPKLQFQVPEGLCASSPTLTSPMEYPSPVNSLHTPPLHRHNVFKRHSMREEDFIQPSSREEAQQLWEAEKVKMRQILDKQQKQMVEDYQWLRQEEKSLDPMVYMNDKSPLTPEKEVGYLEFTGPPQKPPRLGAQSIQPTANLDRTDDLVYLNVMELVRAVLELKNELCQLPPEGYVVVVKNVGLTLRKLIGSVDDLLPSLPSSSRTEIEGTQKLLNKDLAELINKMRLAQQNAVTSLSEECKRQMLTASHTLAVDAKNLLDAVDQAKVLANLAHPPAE
D1 mod = allosterically modulates the human D1 dopamine receptor | 58,000 tested, 5.9% active | B-score at 10 µM | HEK293 D1, CRE-luciferase, dopamine EC30 potentiation; actives deviate in either direction | AID 641;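 active means luminescence count or its row- and column-corrected plate score outside the 99.7% band of the plate's sample wells, on either side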
FAK blocker = FAK (human) kinase inhibition; AID 727; inhibition, %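 (tested at 7 µM)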; biochemical FAK kinase activity assay; Q05397; 97,000 tested, 0.84% active; in the data active means inhibition above about 19%;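 further: 0% = DMSO and 100% = reference compound high control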
Starred values were filed as active, the others as inactive; . = not tested or not shown. The entries come from a sample that favours hits as a whole.

SMILES	Mac1 fbg enh	CD11b adhes inh	DAT uptake mod	Pyk2 oligo antag	D1 mod	FAK blocker
O=C(O)C1CC(=O)N(Cc2ccccc2)C1 (configuration not stated)	1	-19	-0.66	1.8	-0.21	-7
CCc1ccc(NC(=O)c2cc(C)on2)cc1	2	-2	-1.4	-0.57	-3.1*	-1
O=[N+]([O-])c1cccc(C(=Nc2cccc(Cl)c2)NO)c1	-3	9	1.2	-1.4	.	-1
N#Cc1cccc(C(c2nnnn2Cc2ccccc2)N2CCCC2)c1 (configuration not stated)	-4	-1	0.047	0.34	-0.75	1
COc1ccc(N2C(=O)c3ccccc3NC2c2ccc(OC)c(CSc3ccccn3)c2)cc1 (configuration not stated)	.	.	0.049	-3.2*	.	-35
Cc1c(C#N)c2ncn(Cc3ccccc3)c(=O)c2n1-c1ccccc1	2	6	0.33	0.18	13*	-5
C=C(C)COc1ccc(-c2nc(N)ncc2-c2ccc(OC)cc2)c(O)c1	.	.	0.63	.	3.4*	8
O=C(CCc1ccccc1)NNC(=S)NC(=O)c1ccc(Cl)cc1	-1	-9	-0.022	.	.	-1
S=c1[nH]nc(-c2cc3c(s2)-c2ccccc2CC3)o1	-7	64*	1.5	-0.33	.	-3
CCN(CC)C(=O)CSc1nc2cc3c(cc2c(=O)n1Cc1ccc2c(c1)OCO2)OCO3	13	-46	-0.12	-3.1*	1.8	.
CCN(CC)S(=O)(=O)c1ccc2c(c1)C(=NO)c1cc(S(=O)(=O)N(CC)CC)ccc1-2	.	.	0.93	-3*	.	2
CC(C)(C)C(=O)COC(=O)CNC(=O)c1ccc(Oc2ccccc2)cc1	1	-8	1.6	0.15	.	1
CS(=O)(=O)N1CCC(C(=O)Nc2ccc(Br)cc2F)CC1	-3	-23	-1.1	1.2	-0.6	0
O=C(Nc1nnc(-c2ccco2)s1)c1ccccc1	0	5	1	0.78	-4.5*	.
Cn1c(C(=O)NCCCN2CCCC2=O)cc2c(=O)n(C)c3ccccc3c21	5	3	0.85	.	0.018	3
CCOC(=O)c1sc(=S)n(C)c1N	-3	-1	0.027	0.72	4.5*	1
Cc1cc(C)nc(NC(=O)c2c(-c3c(Cl)cccc3Cl)noc2C)n1	0	-22	-2.9*	-0.44	-0.11	3
Cc1ccc2cc(C(c3nnnn3C3CCCC3)N3CCN(c4ccc(F)cc4)CC3)c(=O)[nH]c2c1 (configuration not stated)	.	.	3.7*	2.6	-0.52	4
Cc1cc(C)cc(N(C(C)C(=O)NCCC2=CCCCC2)S(C)(=O)=O)c1 (configuration not stated)	-4	12	1.8	-1.4	.	0
O=C(O)C1CC(=O)N(c2ccc(OCc3c(F)cccc3Cl)cc2)C1 (configuration not stated)	-1	-15	-0.052	0.27	-0.99	-4
O=C(Nc1ccc(-c2nc3cc(Cl)ccc3o2)cc1)C1CCCO1 (configuration not stated)	.	.	0.81	-0.4	.	-9
Nc1nc(SCC(=O)Nc2cc(-c3ccccc3)nn2-c2ccccc2)n[nH]1	-4	3	1.4*	-0.36	.	4
CCCc1[nH]c(=O)c(C#N)c2c1CCCC2	.	.	0.8	-0.37	.	8
CC1(C)CC(=O)C(C(c2ccccc2F)C2C(=O)CC(C)(C)CC2=O)C(=O)C1	.	.	1.5	-0.41	.	4
Cc1nc2ccc(NS(=O)(=O)c3ccc4c(c3)OCCO4)cc2s1	-10	102*	-1.2	-0.81	.	0
SMILES	Mac1 fbg enh	CD11b adhes inh	DAT uptake mod	Pyk2 oligo antag	D1 mod	FAK blocker
COc1cccc(Cn2cnc3c(NS(=O)(=O)c4cc(Cl)ccc4Cl)c(C)c(C)cc32)c1	-2	18	2.4	-0.73	.	-2
CC(C)c1nc2oc3c(NCC4CCCO4)ncnc3c2c2c1COC(C)(C)C2 (configuration not stated)	-3	2	1	-0.94	12*	1
O=C(NCc1ccco1)c1cnc2ccccn2c1=O	0	-36	0.48	.	0.24	.
Cc1nc(-c2ccc(Cl)cc2)sc1C1(C)CC(c2cccc(F)c2)=NO1 (configuration not stated)	.	.	-0.37	.	.	.
COc1ccc(CCNC(=O)C2CC(=O)N(C3CCCCCCC3)C2)cc1OC (configuration not stated)	-2	-5	0.29	0.4	.	0
O=C(Cn1cc2c(n1)CCCCC2)Nc1ccc(F)cc1F	-2	10	0.065	.	0.079	.
CCOC(=O)C1CN(S(=O)(=O)c2ccc(OC)cc2)c2cc(S(=O)(=O)CC)ccc2O1 (configuration not stated)	.	.	-7.9*	0.66	.	-2
O=C(CCn1cnc(-c2ccccc2)c1-c1ccccc1)N/N=C/c1ccccc1O	4	7	.	.	.	.
NC(=O)C1CCN(c2ncnc3c2c(-c2ccccc2)cn3-c2ccccc2)CC1	1	3	-0.14	.	-3.8*	-3
COC(=O)c1cc(NC(=O)c2ccc(Cn3cc(Cl)cn3)o2)cc(C(=O)OC)c1	76	-3	-0.12	-2.6	-0.034	-4
Cc1ccccc1NC(=O)CN1C(=O)COc2ccc(Cl)cc21	1	-1	0.039	.	-1.5	4
Cc1sc2nc(C(C)Nc3ccccc3N3CCOCC3)[nH]c(=O)c2c1C (configuration not stated)	39	0	-7.5*	-0.54	0.43	17
COc1ccc(Oc2coc3c(CN(C)C)c(O)ccc3c2=O)cc1	5	-39	-0.86	-0.62	-4.3*	0
Cc1ccc(-c2nnn(CCC(=O)NC3CCCC3)n2)cc1	-4	9	-0.22	0.83	-1.5	2
O=C(CSc1nc2scc(-c3ccco3)c2c(=O)n1-c1ccccc1)N1CCOCC1	0	4	-0.21	0.97	2.2	3
CCSc1nnc(NC(=O)c2ccccn2)s1	0	-18	0.087	-1.1	-5.8*	.
O=C(N/N=C/c1ccc2c(c1)OCO2)/C(=C/c1ccc2c(c1)OCO2)NC(=O)c1ccccc1	1	-16	.	-0.83	.	1
CC(NC(=O)c1cccs1)C(c1cccs1)N1CCN(Cc2ccccc2)CC1 (configuration not stated)	.	.	-0.12	0.01	-2.1*	3
CN1C(=O)C2(N=c3ccccc3=N2)c2ccccc21	2	1	0.18	1.4	.	2
COCCn1c(NCc2ccc(C)cc2)nc2c1c(=O)[nH]c(=O)n2C	.	.	-0.46	0.63	-3.3*	.
CCOC(=O)C1CCN(c2ncnc3c2cnn3-c2ccccc2)CC1	-1	36	1	-0.2	-0.23	0
